Compound activity deposited in PubChem BioAssay by several laboratories.
Sampled rows, rich in hits. Any-hit rate of the full collection: about 4.9%.
PP1 inh – blocks human PP1-alpha phosphatase, a PP5 counter-screen | purified PP1alpha, OMFP fluorescence | inhibition, % at 6.7 µM | P62136 | AID 2235 | hit rate 0.9% among 320,000;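 active = inhibition above the mean inhibition of all tested compounds plus 3 SD, computed separately for each screening campaign, cut at about 15% in these data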
Target sequence (P62136 whole entry, looked up): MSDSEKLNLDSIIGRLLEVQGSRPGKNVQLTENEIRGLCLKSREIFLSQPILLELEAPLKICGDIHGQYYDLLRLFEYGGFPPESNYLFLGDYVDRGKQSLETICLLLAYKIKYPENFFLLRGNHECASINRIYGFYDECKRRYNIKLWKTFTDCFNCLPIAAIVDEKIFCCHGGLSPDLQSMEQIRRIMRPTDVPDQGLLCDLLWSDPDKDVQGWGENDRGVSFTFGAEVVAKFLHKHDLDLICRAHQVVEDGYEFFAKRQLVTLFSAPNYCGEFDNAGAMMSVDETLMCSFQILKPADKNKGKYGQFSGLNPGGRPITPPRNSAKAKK
CSC inhib – cancer stem cell inhibition | cancer stem cell-like cells viability, luminescence | inhibition, % at 7.5 µM | hit rate 1.1% among 300,000 | AID 2717; in the data active = inhibition above about 75%; inconclusive = no clear call, values can overlap the other calls; tested in HMLE shEcad cells
Calb FLC – affects C. albicans growth with fluconazole | C. albicans CaCi-2 (fluconazole-resistant clinical isolate) + fluconazole, Alamar Blue growth, 48 h | growth inhibition, % (concentration not given with the values) | hit rate 0.57% among 300,000 | AID 1979;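 active = growth inhibition above about 58% in most replicates, limit read from the data, passing the limit was not always enough; inconclusive = exactly half the replicates above a set limit; inactive = most replicates below a set limit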;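 also: all wells also contain fluconazole at 8 µg/ml as a sub-toxic cotreatment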
Mdm2-MdmX inh – human Mdm2/MdmX binding inhibition; O15151+Q00987; hit rate 3% among 330,000; inhibition, % at 8 µM; SaOS-2 split-luciferase Mdm2/MdmX complementation, luminescence;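 active = inhibition of at least 50% at 8 µM in the primary screen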
Beta cell apopt – beta cell apoptosis inhibition; INS-1E cytokine-induced death, ATP luminescence, 48 h; percent of positive-control rescue, neutral wells zero; hit rate 0.8% among 300,000; protection from apoptosis, % (no concentration beside the values);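 active = Every replicate reaches about 75%, or at least half do and their mean reaches it too, limit read from the data; inconclusive = At least half of replicates reach the limit but their mean does not; inactive = Under half of replicates reach the limit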;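 also: higher means more ATP so stronger rescue from cytokine killing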
PP5 primary – PP5 (human) phosphatase inhibition; P53041; purified PP5c, OMFP substrate fluorescence; inhibition, % at 6.7 µM; hit rate 0.18% among 320,000; AID 1987;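 active = inhibition above the campaign's mean inhibition across all tested compounds plus 3 SD, cut at about 9.5% in these data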
Mdm2 MdmX conf – human Mdm2/MdmX binding inhibition, confirmed; shares compounds with Mdm2-MdmX inh; luminescent assay; inhibition, % at 8 µM; hit rate 55% among 10,000; AID 489028; in the data active = inhibition above about 40%
Full FLuc ctr – counter-screen for Mdm2/MdmX inhibitors: full-length luciferase. shares compounds with Mdm2-MdmX inh. SaOS-2 full-length luciferase counterscreen, luminescence. inhibition, % at 8 µM. hit rate 77% among 6,200. AID 504607;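 active = mean inhibition at 8 µM reaching about 37%, which flags the compound as non-specific, limit read from the data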;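 also: p53-null SaOS-2 cells with luciferase driven by a doxycycline-inducible promoter; compound on cells about two nights before reading with doxycycline added after day one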
Of the large screens only hits and unclear results are named; the others gave an inactive call (follow-up assays come after a bar, where shown).

COc1cc(-c2noc(C)c2/C=C/c2ccc(C(=O)O)cc2)cc(OC)c1OC	none
COc1ccc(N2C(=O)C(C)(C)C2c2c(O)ccc3ccccc23)cc1 (stereo not drawn)	none
NCCNC(=O)c1c(O)c2cccc3c2n(c1=O)CCC3	none (no result: PP1 inh, CSC inhib, Beta cell apopt, PP5 primary)
Cc1cccc2c(C(=O)O)cc(-c3cccnc3)nc12	none
Oc1ccccc1/C=N/NC(=S)NC1CC2C=CC1C2 (stereo not drawn)	none (no result: Beta cell apopt)
COc1ccc2c(c1)CCC/C2=N/OC(=O)c1ccccc1OC	none
OCCN1CCN(CCCN2c3ccccc3Sc3ccc(C(F)(F)F)cc32)CC1	CSC inhib 86, Mdm2-MdmX inh 61 (no result: Calb FLC) | Mdm2 MdmX conf inactive
CC(=O)Oc1ccccc1C1=NN(C(=O)/C=C/c2ccccc2)C(c2ccccc2)C1 (stereo not drawn)	Mdm2-MdmX inh 51 | Mdm2 MdmX conf inactive
Cc1[nH]c2ccc(C(=O)N3CCN(c4cccc(Cl)c4)CC3)cc2c1C	Mdm2-MdmX inh 51 (no result: Calb FLC) | Mdm2 MdmX conf 57 | Full FLuc ctr 56
Cn1c2ccccc2c(=O)c2c(=O)n(-c3ccccc3)c(-c3ccc(C(C)(C)C)cc3)nc21	Mdm2-MdmX inh 89 | Mdm2 MdmX conf 79 | Full FLuc ctr 55
N=c1c(C(=O)NC2CCCCC2)cc2c(=O)n3ccccc3nc2n1CCc1ccccc1	Mdm2-MdmX inh 93.9 | Mdm2 MdmX conf 96.6 | Full FLuc ctr inactive
Cc1cccc2nc3c(nc12)-c1ccccc1C3=O	none
O=C(COC(=O)c1nc(Cl)c(Cl)c(Cl)c1Cl)c1ccc[nH]1	Mdm2-MdmX inh 73.0 (no result: Beta cell apopt) | Mdm2 MdmX conf inactive
Cc1cc(C)nc(/N=C(\N)Nc2ccc(OCc3ccccc3)cc2)n1	Mdm2-MdmX inh 54 | Mdm2 MdmX conf inactive
COc1cc(C(=O)OCC(=O)NC(=O)NCc2ccccc2)ccc1OC(F)F	none (no result: CSC inhib, Calb FLC)
COc1ccc(/C(N)=N/OC(=O)c2c(-c3ccccc3Cl)noc2C)cc1OC	Mdm2-MdmX inh 100 (no result: PP1 inh, PP5 primary) | Mdm2 MdmX conf 96 | Full FLuc ctr 96
Cc1nn(CCC(=O)NNC(=S)NCC(C)C)c(C)c1Br	none
Cc1cc(=O)oc2cc(OCC(=O)N3CC(=O)Nc4ccccc43)c(Cl)cc12	none (no result: Calb FLC)
O=C(Nc1nc2c(s1)CCCC2)c1cccs1	none (no result: Calb FLC)
COc1ccc(C(=O)C(CN2CCOCC2)c2ccccc2)cc1 (stereo not drawn)	Mdm2-MdmX inh 80 | Mdm2 MdmX conf 81 | Full FLuc ctr inactive
Cc1cccc2cc(-c3nc4c(C)cccn4c3NCc3ccco3)c(=O)[nH]c12	none
COc1cc(C(=O)Oc2ccccc2/C=N/NC(=O)c2ccc(C)c(Cl)c2)cc(OC)c1OC	Mdm2-MdmX inh 58, Beta cell apopt 93 | Mdm2 MdmX conf inactive
CCN(c1ccccc1)S(=O)(=O)c1ccc(Oc2ccc(-n3ccnc3)cc2)nc1	Mdm2-MdmX inh 58.9 | Mdm2 MdmX conf 57.6 | Full FLuc ctr 63.2
COc1ccc(-c2oc(NC(=O)CSc3nncn3C)c(C#N)c2-c2ccc(OC)cc2)cc1	Mdm2-MdmX inh 62.6 | Mdm2 MdmX conf 54.2 | Full FLuc ctr 69.7
CC[n+]1c(/C=C2/C=C(C)CC(C)(C)C2)sc2ccc(OC)cc21	Mdm2-MdmX inh 54 | Mdm2 MdmX conf inactive | Full FLuc ctr 57
CN(C)S(=O)(=O)NCC1CCCN(Cc2ccc(-c3ccccc3)cc2)C1 (stereo not drawn)	none (no result: Beta cell apopt)
CCc1nc(SCC(=O)Nc2ccc3c(c2)OCCO3)c2oc3ccccc3c2n1	Mdm2-MdmX inh 85.9 | Mdm2 MdmX conf inactive
CCc1ccc(NC(=O)c2cnc(N3CCN(c4ccccn4)CC3)c3ccccc23)cc1	Mdm2-MdmX inh 63.9 | Mdm2 MdmX conf 56.0 | Full FLuc ctr 59.5
COc1ccc(NC(=O)c2[nH]c(C)c(C(C)=O)c2C)cc1Cl	none
CC(=O)Nc1cccc(C(=O)/C=C/c2ccc(Br)cc2)c1	CSC inhib 127, Mdm2-MdmX inh 97 | Mdm2 MdmX conf 74 | Full FLuc ctr 53
COc1ccc(CNc2nc3ccccc3n2CCN2CCCCC2)cc1	none
O=C(NCc1ccccc1)c1nc(S(=O)(=O)Cc2ccccc2)ncc1Cl	Mdm2-MdmX inh 74 | Mdm2 MdmX conf 67 | Full FLuc ctr inactive
Cc1ccc(Nc2nc3nonc3[nH]c2=O)cc1C	none
COc1ccc(Nc2ncnc3ccc(Br)cc23)cc1OC	Mdm2-MdmX inh 57.7 | Mdm2 MdmX conf 63.7 | Full FLuc ctr inactive
CN(C)CCCN(C(=O)c1cc(-c2cccs2)nc2ccccc12)c1nc2c(F)cccc2s1	Mdm2-MdmX inh 57 (no result: Beta cell apopt) | Mdm2 MdmX conf inactive
COc1ccc(C(=O)N/C(=C/c2ccc(Cl)cc2)C(=O)Nc2ccc(C(=O)O)cc2)cc1	none (no result: PP1 inh, PP5 primary)
CCC(=O)Nc1nnc(SCC(=O)NCC2CCCO2)s1 (stereo not drawn)	none
COc1ccc(NC(=O)/C(Cl)=C(/Cl)S(=O)Cc2ccc(Cl)cc2)cn1 (stereo not drawn)	Mdm2-MdmX inh 97.1 (no result: PP1 inh, CSC inhib, Calb FLC, Beta cell apopt, PP5 primary) | Mdm2 MdmX conf 100.0 | Full FLuc ctr inactive
CC(C)C1C(C#N)=C(N)Oc2n[nH]c(-c3ccc4ccccc4c3)c21 (stereo not drawn)	Mdm2-MdmX inh 57.3 | Mdm2 MdmX conf 63.4 | Full FLuc ctr 50.2
O=C(COC(=O)c1ccccc1F)NCc1ccc2c(c1)OCO2	none (no result: PP1 inh, Calb FLC, PP5 primary)
O=C1c2ccccc2C(=O)C1c1ccccn1	none
CCOc1ccc(C(=O)COC(=O)Cc2n[nH]c(=O)c3ccccc23)cc1	Mdm2-MdmX inh 56.6 | Mdm2 MdmX conf 75.4 | Full FLuc ctr 51.3
CCC(=O)NC(NC(=S)Nc1c(C)n(C)n(-c2ccccc2)c1=O)C(Cl)(Cl)Cl (stereo not drawn)	none
COc1ccc(C2=CC(=O)C[C@H](c3ccc4c(c3)OCO4)C2)cc1	none (no result: Calb FLC)
Cc1ccc(NC(=O)Cc2ccc(-c3ccccc3)cc2)nc1	Mdm2-MdmX inh 75 | Mdm2 MdmX conf 45 | Full FLuc ctr 80
COCCCNc1nc(N)c([N+](=O)[O-])c(Nc2cc(OC)ccc2OC)n1	Mdm2-MdmX inh 70 | Mdm2 MdmX conf inactive
CCOC(=O)[C@@H]1[C@H]2COc3cc(OC)ccc3[C@@H]2N2C(=O)N(c3ccc(C(F)(F)F)cc3)C(=O)[C@@]12C	none
COc1ccc(CN2C3CCC2CC(NC(=O)c2cc(OC)c(OC)c(OC)c2)C3)cc1 (stereo not drawn)	none
COc1ccccc1C(=O)NCC(=O)N1CC=C(c2ccccc2)CC1	none (no result: CSC inhib, Calb FLC)
Cc1ccc2cc(CN(CC3CCCO3)C(=S)Nc3ccccc3)c(=O)[nH]c2c1C (stereo not drawn)	Mdm2-MdmX inh 85 | Mdm2 MdmX conf 86 | Full FLuc ctr inactive
Cc1ccc(NC(=O)c2cc(C(C)(C)C)nn2Cc2ccccc2)cc1	Mdm2-MdmX inh 74.3 (no result: CSC inhib, Beta cell apopt) | Mdm2 MdmX conf 55.5 | Full FLuc ctr 59.2
C=CCSc1n[nH]c(-c2ccc(OCCCC)cc2)n1	Calb FLC inconclusive
